# Results reported in publication PMC5540273 (PLoS ONE, 2017).
# Legend:
# Details in all cases: concentration: 1 μM, replicates: in singlicate; n = 1
# MEK5 = tested on: T1, MEK5
# T1 construct: gene MAP2K5
# MEK6 = tested on: T2, MEK6
# T2 construct: gene MAP2K6
# MELK = tested on: MELK
# MERTK = tested on: MERTK
# MET = tested on: MET
# MINK = tested on: T3, MINK
# T3 construct: gene MINK1
# MKK7 = tested on: MKK7
# MKNK1 = tested on: MKNK1
# MKNK2 = tested on: MKNK2
# MLCK = tested on: T4, MLCK
# T4 construct: gene MYLK3
# MLK1 = tested on: T5, MLK1
# T5 construct: gene MAP3K9
# MLK2 = tested on: MLK2
# MLK3 = tested on: MLK3
# MRCKA = tested on: MRCKA
# MRCKB = tested on: T6, MRCKB
# T6 construct: gene CDC42BPB
# MST1R = tested on: MST1R
# MST1 = tested on: T7, MST1
# T7 construct: gene STK4
# MST2 = tested on: T8, MST2
# T8 construct: gene STK3
# MST3 = tested on: T9, MST3
# T9 construct: gene STK24
# MST4 = tested on: MST4
# 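Further: KINOMEscan kinase panel screen.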
Compound,%Inh (MEK5) [%],%Inh (MEK6) [%],%Inh (MELK) [%],%Inh (MERTK) [%],%Inh (MET) [%],%Inh (MINK) [%],%Inh (MKK7) [%],%Inh (MKNK1) [%],%Inh (MKNK2) [%],%Inh (MLCK) [%],%Inh (MLK1) [%],%Inh (MLK2) [%],%Inh (MLK3) [%],%Inh (MRCKA) [%],%Inh (MRCKB) [%],%Inh (MST1R) [%],%Inh (MST1) [%],%Inh (MST2) [%],%Inh (MST3) [%],%Inh (MST4) [%]
FC(F)(F)c1ccc(/C=C/c2cncnc2Nc2ccc3[nH]c(Cc4ccccc4)nc3c2)cc1 [GW709199],32,0,0,4,16,1,0,0,0,0,19,11,1,31,26,0,2,0,0,0
O=C(Nc1cccc(-c2nn3ccccc3c2-c2ccnc(Nc3cccc(F)c3)n2)c1)c1c(F)ccc(F)c1Cl [GSK357952],88,0,0,51,0,0,0,0,29,0,0,31,39,9,1,50,25,0,4,0
C[C@@H]1CC[C@@H](C(=O)Nc2ccccc2)CN1c1cc(-c2ccc3c(N)n[nH]c3c2)nc(N)n1 [GSK2286062],4,8,31,39,0,9,0,0,12,16,7,0,13,0,0,26,0,0,11,0
Cc1ccc(S(=O)(=O)Nc2ccc(Nc3nccc(Nc4cccc5[nH]ncc45)n3)cc2)cc1 [GSK581271],69,0,0,9,0,0,0,0,1,0,0,0,0,7,0,35,46,0,11,0
Cc1ccc(C(=O)Nc2ccc(Nc3ccnc4cc(-c5nccs5)ccc34)cc2O)cc1.Cl [GW494702],99.9,0,1,24,0,47,0,22,8,12,0,0,0,1,0,34,0,5,3,0
C[C@@H](Oc1cc(-n2cnc3cc(-c4ccnc(NCCS(C)(=O)=O)c4)ccc32)sc1C(N)=O)c1ccccc1Cl [GSK907232],56,0,0,90.9,36,1,0,0,7,0,14,20,42,0,8,57,64,0,0,4
O=C(Nc1n[nH]c2cc(-c3ccoc3)ccc12)C1CC1 [SB-738481],45,0,0,0,0,44,0,0,15,34,0,0,6,1,0,0,0,25,0,0
Cl.NC(=O)c1cccc(Nc2nccc(Nc3ccc(Oc4c(Cl)cccc4Cl)c(Cl)c3)n2)c1 [GW659009],97.5,0,0,0,0,90.2,17,0,1,0,0,0,0,0,0,3,75,11,0,0
